Experimental data: the supplement of paper PMC11732987, “Enantioselective OTUD7B fragment discovery through chemoproteomics screening and high-throughput optimisation” (Communications Chemistry, 2025)

Tests used:
Test in all cases: log2 ratio of Biotin-Ahx-Ub-VS probe labelling (fragment/DMSO); higher = less target engagement (more negative = stronger competition), active = hit call of the paper (q ≤ 0.05, log2 ratio ≤ -1)
Details in all cases: compound concentration: 200 uM; treatment time: 3 h
USP34 = USP34 (UniProt Q70CQ2)
USP34, sequence (Q70CQ2 whole entry, the tested form may be a part): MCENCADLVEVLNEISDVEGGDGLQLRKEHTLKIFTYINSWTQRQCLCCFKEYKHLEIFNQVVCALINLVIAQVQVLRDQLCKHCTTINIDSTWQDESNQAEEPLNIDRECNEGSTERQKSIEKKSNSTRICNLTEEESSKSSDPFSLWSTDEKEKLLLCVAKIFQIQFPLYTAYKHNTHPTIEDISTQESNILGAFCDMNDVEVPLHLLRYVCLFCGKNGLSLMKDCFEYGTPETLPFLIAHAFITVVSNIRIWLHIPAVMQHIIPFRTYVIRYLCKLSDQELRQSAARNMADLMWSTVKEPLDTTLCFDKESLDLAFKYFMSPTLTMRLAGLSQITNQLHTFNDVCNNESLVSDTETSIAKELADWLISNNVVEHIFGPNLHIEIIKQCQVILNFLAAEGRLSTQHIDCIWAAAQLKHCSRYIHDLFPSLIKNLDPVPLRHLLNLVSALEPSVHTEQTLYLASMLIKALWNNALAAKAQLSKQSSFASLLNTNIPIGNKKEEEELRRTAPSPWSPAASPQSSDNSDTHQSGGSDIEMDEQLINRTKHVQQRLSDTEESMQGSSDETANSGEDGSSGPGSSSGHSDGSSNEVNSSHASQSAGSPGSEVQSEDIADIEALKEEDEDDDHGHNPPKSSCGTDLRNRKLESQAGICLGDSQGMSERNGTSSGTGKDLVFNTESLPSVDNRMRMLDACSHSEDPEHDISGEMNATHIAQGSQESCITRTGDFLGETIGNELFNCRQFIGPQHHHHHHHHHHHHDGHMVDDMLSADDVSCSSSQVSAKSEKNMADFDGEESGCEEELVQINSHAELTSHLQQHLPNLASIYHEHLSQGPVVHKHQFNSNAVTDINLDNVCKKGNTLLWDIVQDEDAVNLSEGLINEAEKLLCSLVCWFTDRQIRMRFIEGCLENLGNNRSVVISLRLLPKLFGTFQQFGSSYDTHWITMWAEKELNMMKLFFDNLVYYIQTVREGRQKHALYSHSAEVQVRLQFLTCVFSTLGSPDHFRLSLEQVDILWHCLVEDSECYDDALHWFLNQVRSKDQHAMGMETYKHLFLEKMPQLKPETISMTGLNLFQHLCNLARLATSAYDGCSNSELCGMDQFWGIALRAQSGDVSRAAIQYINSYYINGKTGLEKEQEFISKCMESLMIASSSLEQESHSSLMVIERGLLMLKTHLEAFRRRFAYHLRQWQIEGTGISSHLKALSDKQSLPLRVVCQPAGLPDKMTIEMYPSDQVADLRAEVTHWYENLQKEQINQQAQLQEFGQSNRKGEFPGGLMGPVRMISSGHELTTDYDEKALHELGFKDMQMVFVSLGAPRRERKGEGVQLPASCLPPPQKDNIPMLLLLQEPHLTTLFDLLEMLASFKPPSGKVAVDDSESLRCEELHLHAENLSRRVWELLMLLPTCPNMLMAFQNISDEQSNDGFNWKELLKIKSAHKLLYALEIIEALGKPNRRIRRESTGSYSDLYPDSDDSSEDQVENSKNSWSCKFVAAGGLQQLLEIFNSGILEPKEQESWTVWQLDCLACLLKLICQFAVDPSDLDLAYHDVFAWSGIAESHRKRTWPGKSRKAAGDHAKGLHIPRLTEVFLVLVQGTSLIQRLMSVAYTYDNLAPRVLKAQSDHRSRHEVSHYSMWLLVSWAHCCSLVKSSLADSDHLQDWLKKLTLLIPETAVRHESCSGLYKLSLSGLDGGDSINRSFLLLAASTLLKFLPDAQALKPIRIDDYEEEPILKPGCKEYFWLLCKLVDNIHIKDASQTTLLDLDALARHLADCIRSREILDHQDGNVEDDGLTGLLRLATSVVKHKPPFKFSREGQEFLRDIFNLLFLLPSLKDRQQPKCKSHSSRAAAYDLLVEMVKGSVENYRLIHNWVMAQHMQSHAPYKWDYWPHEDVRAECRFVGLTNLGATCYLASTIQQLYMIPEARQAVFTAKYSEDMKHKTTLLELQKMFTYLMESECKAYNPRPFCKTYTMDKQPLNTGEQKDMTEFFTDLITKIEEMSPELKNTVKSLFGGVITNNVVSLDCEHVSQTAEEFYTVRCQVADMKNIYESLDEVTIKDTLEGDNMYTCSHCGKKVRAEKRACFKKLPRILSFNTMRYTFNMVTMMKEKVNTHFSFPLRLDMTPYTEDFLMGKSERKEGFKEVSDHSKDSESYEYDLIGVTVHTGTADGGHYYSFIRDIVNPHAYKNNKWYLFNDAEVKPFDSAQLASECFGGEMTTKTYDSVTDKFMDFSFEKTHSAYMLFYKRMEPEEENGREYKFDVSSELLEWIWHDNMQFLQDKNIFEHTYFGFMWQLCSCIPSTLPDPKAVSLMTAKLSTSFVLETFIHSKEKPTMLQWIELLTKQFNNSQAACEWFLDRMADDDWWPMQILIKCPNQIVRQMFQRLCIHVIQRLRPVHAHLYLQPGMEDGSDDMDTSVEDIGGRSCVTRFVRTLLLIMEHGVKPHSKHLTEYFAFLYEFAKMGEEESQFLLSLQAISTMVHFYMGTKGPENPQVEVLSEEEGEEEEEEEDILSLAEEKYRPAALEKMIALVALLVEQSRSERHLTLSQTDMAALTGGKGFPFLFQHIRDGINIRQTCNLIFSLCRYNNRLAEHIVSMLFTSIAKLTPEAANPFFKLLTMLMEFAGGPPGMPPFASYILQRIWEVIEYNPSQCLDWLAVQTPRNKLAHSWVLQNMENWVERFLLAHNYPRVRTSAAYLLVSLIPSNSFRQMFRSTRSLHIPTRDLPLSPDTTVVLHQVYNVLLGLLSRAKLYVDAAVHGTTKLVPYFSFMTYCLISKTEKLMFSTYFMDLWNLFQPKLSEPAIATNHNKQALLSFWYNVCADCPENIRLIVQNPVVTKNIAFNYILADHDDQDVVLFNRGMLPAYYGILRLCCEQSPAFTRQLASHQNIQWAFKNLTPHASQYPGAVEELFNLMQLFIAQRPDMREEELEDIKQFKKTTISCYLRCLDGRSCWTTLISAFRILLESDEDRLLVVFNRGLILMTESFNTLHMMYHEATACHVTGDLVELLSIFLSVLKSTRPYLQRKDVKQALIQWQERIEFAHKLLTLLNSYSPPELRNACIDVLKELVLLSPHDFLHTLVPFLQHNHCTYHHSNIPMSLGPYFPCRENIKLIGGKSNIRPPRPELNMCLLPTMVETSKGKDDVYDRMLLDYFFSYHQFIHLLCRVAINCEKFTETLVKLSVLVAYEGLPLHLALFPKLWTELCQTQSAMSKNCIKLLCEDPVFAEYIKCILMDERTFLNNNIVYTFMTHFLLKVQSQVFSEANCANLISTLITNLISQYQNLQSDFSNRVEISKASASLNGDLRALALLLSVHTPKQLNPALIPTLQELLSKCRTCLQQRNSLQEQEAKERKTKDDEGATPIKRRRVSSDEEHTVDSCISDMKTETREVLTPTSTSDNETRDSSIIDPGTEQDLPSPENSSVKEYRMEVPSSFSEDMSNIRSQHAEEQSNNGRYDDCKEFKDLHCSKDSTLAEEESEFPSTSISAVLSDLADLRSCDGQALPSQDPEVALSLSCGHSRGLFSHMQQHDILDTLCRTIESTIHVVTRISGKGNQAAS
How it was run: (§1)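 Labelling with Biotin-Ahx-Ub-VS (0.5 µM final, 1 h) followed a 3 h triplicate treatment of HEK293T lysate (495 µg per sample, Tris/CHAPS/IGEPAL buffer with protease inhibitors) with fragment at 200 µM or vehicle. Labelled DUBs were NeutrAvidin-enriched, digested with LysC and trypsin, and run by diaPASEF LC-MS/MS. The values, average log2 fragment/vehicle ratios by unpaired t-test, come from global-median-normalised Spectronaut label-free quantities. Proteins with ≥2 unique peptides were used.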

USP36 = molecular target: T1, USP36 (UniProt Q9P275)
T1 sequence (whole entry): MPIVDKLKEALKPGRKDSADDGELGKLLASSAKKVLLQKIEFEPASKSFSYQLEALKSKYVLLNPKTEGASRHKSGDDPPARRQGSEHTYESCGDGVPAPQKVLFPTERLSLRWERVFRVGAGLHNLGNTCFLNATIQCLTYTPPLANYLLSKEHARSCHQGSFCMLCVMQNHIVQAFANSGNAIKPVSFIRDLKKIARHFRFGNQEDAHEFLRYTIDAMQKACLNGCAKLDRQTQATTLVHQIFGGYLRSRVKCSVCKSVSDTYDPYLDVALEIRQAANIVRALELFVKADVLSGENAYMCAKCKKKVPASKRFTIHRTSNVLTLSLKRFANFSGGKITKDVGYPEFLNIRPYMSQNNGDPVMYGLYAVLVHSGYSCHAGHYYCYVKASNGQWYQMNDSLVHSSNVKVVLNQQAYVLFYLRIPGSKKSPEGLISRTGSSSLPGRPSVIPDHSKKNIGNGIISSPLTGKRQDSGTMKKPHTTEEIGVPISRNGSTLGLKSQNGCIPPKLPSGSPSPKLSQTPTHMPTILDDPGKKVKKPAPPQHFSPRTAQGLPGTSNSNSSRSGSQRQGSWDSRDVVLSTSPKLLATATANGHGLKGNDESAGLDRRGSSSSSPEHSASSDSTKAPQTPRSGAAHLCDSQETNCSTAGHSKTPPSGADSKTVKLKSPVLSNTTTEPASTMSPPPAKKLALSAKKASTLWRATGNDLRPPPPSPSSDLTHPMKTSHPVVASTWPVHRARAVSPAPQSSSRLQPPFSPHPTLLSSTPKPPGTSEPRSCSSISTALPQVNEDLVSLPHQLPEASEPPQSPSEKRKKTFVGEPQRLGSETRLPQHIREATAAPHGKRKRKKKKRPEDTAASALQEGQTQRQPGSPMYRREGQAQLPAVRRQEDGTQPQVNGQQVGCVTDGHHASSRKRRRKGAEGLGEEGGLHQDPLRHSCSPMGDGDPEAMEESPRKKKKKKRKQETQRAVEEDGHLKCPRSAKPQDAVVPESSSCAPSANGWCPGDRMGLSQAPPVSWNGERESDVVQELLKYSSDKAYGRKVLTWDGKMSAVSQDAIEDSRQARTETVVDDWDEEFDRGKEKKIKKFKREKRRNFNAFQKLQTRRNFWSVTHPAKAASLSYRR
How it was run: as §1

USP38 = molecular target: T2, USP38 (UniProt Q8NB14)
T2 sequence (whole entry): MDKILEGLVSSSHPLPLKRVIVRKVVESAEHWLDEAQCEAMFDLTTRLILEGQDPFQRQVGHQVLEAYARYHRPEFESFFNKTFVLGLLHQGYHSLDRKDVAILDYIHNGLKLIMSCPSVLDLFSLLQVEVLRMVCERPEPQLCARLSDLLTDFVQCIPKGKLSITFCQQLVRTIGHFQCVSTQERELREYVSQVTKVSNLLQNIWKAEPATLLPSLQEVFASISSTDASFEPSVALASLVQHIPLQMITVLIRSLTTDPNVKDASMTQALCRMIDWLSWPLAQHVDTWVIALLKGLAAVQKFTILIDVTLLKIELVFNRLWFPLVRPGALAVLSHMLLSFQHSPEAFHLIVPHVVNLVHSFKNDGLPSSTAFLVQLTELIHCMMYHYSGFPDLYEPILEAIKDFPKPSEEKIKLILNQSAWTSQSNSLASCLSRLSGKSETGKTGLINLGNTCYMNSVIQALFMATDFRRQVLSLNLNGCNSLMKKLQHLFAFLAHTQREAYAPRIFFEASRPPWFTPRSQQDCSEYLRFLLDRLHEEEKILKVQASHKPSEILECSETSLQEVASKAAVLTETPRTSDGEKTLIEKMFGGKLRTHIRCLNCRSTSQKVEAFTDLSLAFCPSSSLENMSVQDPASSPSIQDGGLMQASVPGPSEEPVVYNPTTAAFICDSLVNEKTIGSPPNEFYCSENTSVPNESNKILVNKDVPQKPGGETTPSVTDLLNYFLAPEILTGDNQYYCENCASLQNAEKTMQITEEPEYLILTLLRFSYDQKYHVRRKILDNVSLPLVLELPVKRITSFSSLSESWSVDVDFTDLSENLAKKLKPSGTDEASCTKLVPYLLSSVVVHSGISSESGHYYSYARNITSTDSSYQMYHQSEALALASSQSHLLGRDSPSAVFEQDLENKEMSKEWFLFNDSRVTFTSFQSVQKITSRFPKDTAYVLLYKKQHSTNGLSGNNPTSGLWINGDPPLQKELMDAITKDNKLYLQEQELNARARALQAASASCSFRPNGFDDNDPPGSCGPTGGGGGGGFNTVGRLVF
How it was run: as §1

USP39 = molecular target: T3, USP39 (UniProt Q53GS9)
T3 sequence (whole entry): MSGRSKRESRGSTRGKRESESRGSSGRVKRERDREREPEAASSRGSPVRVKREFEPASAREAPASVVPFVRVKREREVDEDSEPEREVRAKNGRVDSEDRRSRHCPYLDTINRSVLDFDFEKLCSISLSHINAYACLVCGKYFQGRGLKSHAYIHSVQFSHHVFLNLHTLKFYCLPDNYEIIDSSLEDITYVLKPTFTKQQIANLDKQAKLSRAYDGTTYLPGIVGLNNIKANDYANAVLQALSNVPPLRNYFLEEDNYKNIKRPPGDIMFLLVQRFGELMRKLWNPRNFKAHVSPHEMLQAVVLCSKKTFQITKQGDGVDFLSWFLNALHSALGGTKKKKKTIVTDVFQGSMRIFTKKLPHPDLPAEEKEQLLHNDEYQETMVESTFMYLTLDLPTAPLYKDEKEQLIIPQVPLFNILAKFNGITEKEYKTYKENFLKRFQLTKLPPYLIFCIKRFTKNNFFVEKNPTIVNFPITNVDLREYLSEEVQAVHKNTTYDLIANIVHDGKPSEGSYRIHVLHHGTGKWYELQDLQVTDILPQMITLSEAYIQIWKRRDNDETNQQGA
How it was run: as §1

USP4 = molecular target: T4, USP4 (UniProt Q13107)
T4 sequence (whole entry): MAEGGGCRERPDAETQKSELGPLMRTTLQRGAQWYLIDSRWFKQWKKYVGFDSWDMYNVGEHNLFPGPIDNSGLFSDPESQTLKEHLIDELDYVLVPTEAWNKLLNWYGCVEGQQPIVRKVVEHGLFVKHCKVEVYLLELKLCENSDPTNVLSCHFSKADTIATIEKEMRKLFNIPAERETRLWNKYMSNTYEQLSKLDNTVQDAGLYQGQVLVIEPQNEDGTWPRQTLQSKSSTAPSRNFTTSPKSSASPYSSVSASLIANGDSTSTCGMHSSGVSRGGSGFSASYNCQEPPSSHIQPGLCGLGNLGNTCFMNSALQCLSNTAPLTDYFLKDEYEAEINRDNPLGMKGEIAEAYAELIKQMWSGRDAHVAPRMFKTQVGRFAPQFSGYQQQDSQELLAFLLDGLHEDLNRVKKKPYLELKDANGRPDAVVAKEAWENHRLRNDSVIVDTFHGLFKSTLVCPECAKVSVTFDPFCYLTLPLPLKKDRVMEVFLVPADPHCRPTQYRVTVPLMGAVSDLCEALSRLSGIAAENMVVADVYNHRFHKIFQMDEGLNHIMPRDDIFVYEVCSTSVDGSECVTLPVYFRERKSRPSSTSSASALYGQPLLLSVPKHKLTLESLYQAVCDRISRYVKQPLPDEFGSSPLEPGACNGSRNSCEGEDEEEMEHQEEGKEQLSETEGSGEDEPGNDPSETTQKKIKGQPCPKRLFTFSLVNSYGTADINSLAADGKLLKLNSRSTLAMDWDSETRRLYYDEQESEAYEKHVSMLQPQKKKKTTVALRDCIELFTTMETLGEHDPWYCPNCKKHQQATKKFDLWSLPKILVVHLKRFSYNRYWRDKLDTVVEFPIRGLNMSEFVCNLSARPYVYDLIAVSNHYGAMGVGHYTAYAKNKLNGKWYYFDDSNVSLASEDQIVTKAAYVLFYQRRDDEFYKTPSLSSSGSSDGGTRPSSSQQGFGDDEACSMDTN
How it was run: as §1

Measured: log2 ratio of Biotin-Ahx-Ub-VS probe labelling

CC1CCc2onc(CNC(=O)CCl)c2C1 (stereo not given)
inactive: USP34 0.0236 | USP36 0.0286 | USP38 0.0155 | USP39 0.358 | USP4 0.094
